This passage reports composite z-score results from PubChem BioAssay.

Tested on in the first experiment: not listed separately
Briefly: compound binding in COS7 lysate, probe aLAP1, primary screen, cell lysate, small-molecule microarray (AID 1124).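 Further: lysate comes from COS7 cells expressing LAP1 and is applied at 0.3 µg/mL; score merges spot fluorescence near 667 nm with signal-to-noise over triplicate slides.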 The conditions noted are these: probe aLAP1, fluorescence, higher = more signal.
`CO[C@H]1COC(=O)CC=C[C@@H](C)COC(=O)[C@@H](C)NC(=O)CC=C[C@@H]1C` gave a composite z-score of -0.495.
The same measure, in the same setting: then `C=C[C@H](OC)[C@@H](OC(=O)Nc1ccc(SC)cc1)c1ccc(O)c(F)c1`, with 0.694; and `[N-]=[N+]=NCc1ccccc1C[C@@]1(C(=O)N2CCOCC2)N=C(c2ccc(OCCCO)cc2)O[C@@H]1c1ccccc1N=[N+]=[N-]`, with 0.358.
On the same count and under the same terms, then `[N-]=[N+]=NCc1ccccc1C[C@@]1(C(=O)O)N=C(c2ccc(OCCCO)cc2)O[C@@H]1c1ccccc1N=[N+]=[N-]`, with 0.497; and `CSCC[C@@H]1NC(=O)CC=C[C@@H](C)COC(=O)[C@H](CCSC)NC(=O)CC=C[C@@H](C)COC1=O`, with -0.524; and `C=C(COC)/C(=C/C[C@@H](OC(C)=O)c1cccc(OCCO)c1)c1cc(C(=O)OC)ccc1OC`, with -0.315.
The molecule `CCOC(=O)C[C@H]1[C@H](OC(=O)c2cc3ccccc3oc2=O)[C@@H](NC(=O)C2CCCCC2)c2cc(OCCCO)ccc2N1C(=O)c1ccc2ccccc2n1` showed a composite z-score of -0.108.
On the same count and under the same terms, for `C=C(COC)C(=O)CC[C@H](OC(=O)c1ccccc1-c1ccccc1C(=O)O)c1cccc(OCCO)c1` the value was 0.893.
The same measure, in the same setting: for `C=CC[C@]1(C(=O)OC)N=C(c2ccc(OCCCO)cc2)O[C@H]1c1ccccc1CN=[N+]=[N-]` the value was -0.0978.

The next experiment relates to Sam68 (KHDRBS1). Description: Sam68 small-molecule binders, primary screen, biochemical, small-molecule microarray, 635 nm fluorescence (AID 1125).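 Further: score merges 667 nm channel intensity with signal to noise over triplicate slides.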 The conditions noted are these: small-molecule microarray binding, higher = more signal.
The molecule `O=[N+]([O-])c1ccc(C[n+]2ccc3ccc(O)cc3c2)o1` showed a composite z-score of 0.534.
The same measure, in the same setting: then `O=C1O[C@@H](c2ccccc2)[C@@H](c2ccccc2)N2[C@@H](c3ccccc3OCCO)[C@]3(C(=O)Nc4ccc(C#CC5=CCCCC5)cc43)[C@@H](C(=O)O)[C@H]12`, with 1.33; and `CCC#CCN(Cc1ccccc1Br)[C@H](/C=C/c1ccccc1)[C@@H](O)Cc1ccccc1`, with -1.13.
On the same count and under the same terms, then `COCCOC(=O)N1C(=O)[C@@]2(c3cc(C#CC4(O)CCCCCC4)ccc31)[C@H](C(=O)N1CCCCCCC1)[C@H]1C(=O)O[C@H](c3ccccc3)[C@H](c3ccccc3)N1[C@@H]2c1ccc(O)cc1`, with 1.3.
Same read-out and setting: then `C[N+](C)(C)CCCCNC(=O)[C@@H]1C[C@@H]2C(=O)N3CCC[C@H]3C(=O)N2[C@@H]1c1cccc(OCCO)c1`, with 1.04; and `C=CCN1C(=O)[C@]2(O[C@H](CCn3cc(CCO)nn3)[C@@H]([Si](C)(C)c3ccc(OC)cc3)[C@@H]2C)c2cc(NC(=O)c3ccc(OC)cc3)ccc21`, with 1.3; and `CO[C@H]1COC(=O)[C@@H](Cc2ccccc2)NC(=O)[C@@H](C)COC(=O)CC=C[C@@H]1C`, with -0.0602.
Turning to `O=C1C2C=CC(C(O)c3ccccc3)N(n3cnnc3)C2C(=O)N1Cc1ccccc1` (stereo not given), the composite z-score was -0.493.
Same read-out and setting: for `C=C(COC)/C(=C/C[C@@H](OC(=O)c1ccncc1)c1ccc(OCCO)cc1)c1cc(C(=O)OC)ccc1OC` the value was 1.3; for `O=C1C[C@@](C(=O)NCCN2CCOCC2)(c2ccc([N+](=O)[O-])cc2)[C@@H](c2ccc(CO)cc2)N1C1CCCCC1`, 1.17; for `COc1ccc(NN2C(C(O)c3cc(OC)c(OC)c(OC)c3)C=CC3C(=O)N(C4CCCCC4)C(=O)C32)cc1` (stereo not given), 1.3.
Same read-out and setting: for `C=C(C)[C@@H]1CC=C(C(O)C2C=CC3C(=O)NC(=O)C3N2Nc2ccccn2)CC1` (stereo not given in full) the value was 1.31.
On the same count and under the same terms, for `O=C1OCCC/C=C\[C@H]2OC34C=CCN(CCN5CCOCC5)C(=O)[C@H]3N(CCCCCO)C(=O)[C@@H]4C12` (stereo not given in full) the value was -0.369; for `NC(=O)NCC#Cc1ccc2c(c1)[C@]1(C(=O)N2)[C@H](C(N)=O)[C@H]2C(=O)O[C@H](c3ccccc3)[C@H](c3ccccc3)N2[C@@H]1c1ccccc1OCCO`, 0.978; for `COc1ccc([Si](C)(C)[C@H]2[C@H](CCO)O[C@@]3(C(=O)N(Cc4ccccc4)c4ccc(N5C(=O)c6cccc7cccc5c67)cc43)[C@@H]2C)cc1`, 0.143.
The molecule `CN(C)c1ccc(C(O)C2C=CC3C(=O)NC(=O)C3N2Nc2ccc(Cl)cc2Cl)cc1` (stereo not given) yielded a composite z-score of 0.708.
With `COC(=O)C(CC#Cc1ccc2c(c1)[C@]1(C(=O)N2)[C@H](C(=O)N2CCCCCCC2)[C@H]2C(=O)O[C@H](c3ccccc3)[C@H](c3ccccc3)N2[C@@H]1c1ccc(O)cc1)C(=O)OC`, the composite z-score is -0.92.
On the same count and under the same terms, for `C=CCNC(=O)[C@@H]1[C@H]2C(=O)O[C@H](c3ccccc3)[C@H](c3ccccc3)N2[C@H](c2ccc(OCCO)cc2)[C@@]12C(=O)N(C(=O)OCCOC)c1ccc(C#CC3(O)CCCCCC3)cc12` the value was 1.3; for `CC(C)[Si]1(C(C)C)O[C@@H](c2ccccc2)c2cc(C3CC3)nc(-c3ccc(Oc4ccccc4)cc3)c21`, -0.906; for `[N-]=[N+]=NCc1ccccc1C[C@]1(C(=O)N2CCCCC2)N=C(c2ccc(OCCCO)cc2)O[C@H]1c1ccccc1CN=[N+]=[N-]`, 1.29.
Same read-out and setting: for `Cc1ccc(N2C(=O)c3ccccc3[C@@H](C(=O)NCC(F)(F)F)[C@@H]2c2ccc(CO)cc2)nc1` the value was -1.85; for `CC(C)N1CC=CC23O[C@@H]4/C=C\CCCOC(=O)C4[C@H]2C(=O)N(CCO)[C@@H]3C1=O` (stereo not given in full), 0.534; for `O=C(NCC(F)(F)F)[C@@H]1c2ccccc2C(=O)N(Cc2ccccc2Cl)[C@H]1c1ccc(CO)cc1`, -1.35.
The same measure, in the same setting: for `C=CCNC(=O)[C@H]1[C@@H]2C(=O)O[C@@H](c3ccccc3)[C@@H](c3ccccc3)N2[C@@H](c2ccccc2OCCO)[C@]12C(=O)N(C(=O)OCCOC)c1ccc(C#CCC(C(=O)OC)C(=O)OC)cc12` the value was 1.3; for `C[C@@H]1C=CCC(=O)OC[C@H]2O[C@@H](C=C[C@@H]2O)[C@H](C)C=CCC(=O)OC[C@H]2O[C@H]1C=C[C@@H]2O`, 0.65; for `Cc1ccc(S[C@]2(C(=O)NCCN3CCOCC3)CC(=O)N(C3Cc4ccccc4C3)[C@@H]2c2ccc(CO)cc2I)cc1`, 0.458.
Molecule `CC(C)CNC(=O)[C@@]1(C)c2ccccc2C(=O)N(Cc2ccc(OC(F)(F)F)cc2)[C@H]1c1ccc(CO)cc1` yielded a composite z-score of -0.718.
On the same count and under the same terms, then `CO[C@H]1COC(=O)CC=C[C@@H](C)COC(=O)[C@@H](C)NC(=O)CC=C[C@@H]1C`, with 0.787; and `C=C[C@H](OC)[C@@H](OC(=O)Nc1ccc(SC)cc1)c1ccc(O)c(F)c1`, with 1.24.
Same read-out and setting: for `[N-]=[N+]=NCc1ccccc1C[C@@]1(C(=O)N2CCOCC2)N=C(c2ccc(OCCCO)cc2)O[C@@H]1c1ccccc1N=[N+]=[N-]` the value was 1.3; for `[N-]=[N+]=NCc1ccccc1C[C@@]1(C(=O)O)N=C(c2ccc(OCCCO)cc2)O[C@@H]1c1ccccc1N=[N+]=[N-]`, 1.3.
On the same count and under the same terms, then `CSCC[C@@H]1NC(=O)CC=C[C@@H](C)COC(=O)[C@H](CCSC)NC(=O)CC=C[C@@H](C)COC1=O`, with -0.32.
`C=C(COC)/C(=C/C[C@@H](OC(C)=O)c1cccc(OCCO)c1)c1cc(C(=O)OC)ccc1OC`: the composite z-score came out at 0.539.
On the same count and under the same terms, then `CCOC(=O)C[C@H]1[C@H](OC(=O)c2cc3ccccc3oc2=O)[C@@H](NC(=O)C2CCCCC2)c2cc(OCCCO)ccc2N1C(=O)c1ccc2ccccc2n1`, with 1.06; and `C=C(COC)C(=O)CC[C@H](OC(=O)c1ccccc1-c1ccccc1C(=O)O)c1cccc(OCCO)c1`, with 0.735; and `C=CC[C@]1(C(=O)OC)N=C(c2ccc(OCCCO)cc2)O[C@H]1c1ccccc1CN=[N+]=[N-]`, with -1.11.
